In the library only some 0.37% were active in any assay of this set; here they are far more common.
A-T KAP1 phos – qHTS Assay for Identifying a Potential Treatment of Ataxia-Telangiectasia; 320,000 compounds, 0.19% hits; Potency, µM (titrated, usually from 57.5 µM), most hits filed as activators; F2112 A-T fibroblasts, KAP-1 phosphorylation AlphaLISA; neocarzinostatin DNA damage 30 min before lysis; note: nearly all actives have a fitted effect of over 45% in size
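hTERT-immortalized A-T patient fibroblasts (F2112), 500 cells/well in OPTI-MEM, 1% FBS, got compounds for 60 min, then NCS for 30 min at 37C. Lysates were then assayed for phospho-KAP-1 by AlphaLISA (anti-pKAP1 donor, anti-KAP1 acceptor beads), 6 hr at 25C.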
S-ASM inh – Inhibitors of Secretory Acid Sphingomyelinase (S-ASM): qHTS; Sphingomyelin phosphodiesterase (Homo sapiens), P17405; placental ASM, HMU-PC fluorogenic substrate, 60 min; Potency, µM (highest dose often 57.5 µM), actives largely listed as inhibitors; 340,000 compounds, 0.006% hits; AID 504937, 2011
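Fluorogenic HMU-PC substrate (9 uM final) is turned over by placental ASM in 60 min at 37 C after a 10 min compound preincubation. Reaction ended by alkaline stop (pH 10), with fluorescence read at 386/447 nm.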
TRPV1 PAM – HTS Assay for Compounds that Act as Potentiators of the Vanilloid Receptor 1; potentiation, % at 8.33 µM; Transient receptor potential cation channel subfamily V member 1 (Homo sapiens), Q8NER1; TRPV1-expressing cells, Fluo-8 calcium influx, capsaicin EC20 potentiation; 320,000 compounds, 0.02% hits; in the data active = potentiation above about 80%; inconclusive = between about 30% and that limit
Target sequence (Q8NER1 whole entry, looked up): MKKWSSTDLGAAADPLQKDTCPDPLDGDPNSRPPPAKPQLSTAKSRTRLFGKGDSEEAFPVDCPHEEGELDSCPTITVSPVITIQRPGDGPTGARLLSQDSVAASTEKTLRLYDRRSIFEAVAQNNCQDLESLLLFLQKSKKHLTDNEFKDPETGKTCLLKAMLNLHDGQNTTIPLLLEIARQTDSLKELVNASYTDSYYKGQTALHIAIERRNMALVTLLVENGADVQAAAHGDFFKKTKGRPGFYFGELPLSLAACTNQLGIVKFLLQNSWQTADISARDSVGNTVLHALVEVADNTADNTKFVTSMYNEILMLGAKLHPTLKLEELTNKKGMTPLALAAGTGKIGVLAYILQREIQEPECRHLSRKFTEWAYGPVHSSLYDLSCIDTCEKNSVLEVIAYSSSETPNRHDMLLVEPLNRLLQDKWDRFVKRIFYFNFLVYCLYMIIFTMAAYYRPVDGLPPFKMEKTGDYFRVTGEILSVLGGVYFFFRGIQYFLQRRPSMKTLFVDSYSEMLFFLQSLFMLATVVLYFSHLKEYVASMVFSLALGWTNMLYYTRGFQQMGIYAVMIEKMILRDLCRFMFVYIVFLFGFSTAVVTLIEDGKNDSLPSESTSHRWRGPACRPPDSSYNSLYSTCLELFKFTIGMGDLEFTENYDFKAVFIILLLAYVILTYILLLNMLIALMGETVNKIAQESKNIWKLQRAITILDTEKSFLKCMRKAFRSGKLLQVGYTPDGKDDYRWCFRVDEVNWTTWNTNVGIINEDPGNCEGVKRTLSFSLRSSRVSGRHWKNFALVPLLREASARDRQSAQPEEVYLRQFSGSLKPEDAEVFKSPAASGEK
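Cells expressing TRPV1 were dye-loaded with Fluo-8 and read kinetically: 10 s baseline, 3 min after compound (agonist portion), then 2 min after EC20 capsaicin (allosteric enhancer portion). Calcium-bound dye fluorescence at 480/520 nm.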
TRPV1 agonist – HTS Assay for Compounds that Act as Agonists of the Vanilloid Receptor 1 | Transient receptor potential cation channel subfamily V member 1 (Homo sapiens), Q8NER1 | TRPV1-expressing cells, Fluo-8 calcium influx, agonist mode | activation, % at 8.33 µM | 320,000 compounds, 0.19% hits; in the data active = activation above about 80%; inconclusive = between about 30% and that limit
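Cells expressing TRPV1 were dye-loaded with Fluo-8 and read kinetically: 10 s baseline, 3 min after compound (agonist portion), then 2 min after EC20 capsaicin (allosteric enhancer portion). Calcium-bound dye fluorescence at 480/520 nm.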
PTAP TSG101 blk – qHTS Assay for Iinhibitors of HIV-1 Budding by Blocking the Interaction of PTAP/TSG101 | Fluorescence polarization, FITC-PTAP peptide / Tsg101 binding | Potency, µM (top dose mostly 115 µM), usual class: inhibitors | AID 493005, 2010 | Tumor susceptibility gene 101 protein (Homo sapiens), Q99816 | 340,000 tested, under 10 active; active = well fitted inhibition curve with a large enough effect in the main read-out, with a control signal flat, not every such curve was filed as active; inconclusive = small, poorly fitted or top-dose-only effect, or effect the other way, or a change in a side signal; inactive = no such curve, though single readings can be large or run the other way
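Fluorescence anisotropy tracks displacement of a FITC-tagged PTAP peptide (50 nM) from the Tsg101 binding domain (10 uM), following a 20 min room-temperature incubation at pH 7.5.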
Numbers stand for hits; - = inactive; ? = inconclusive; . = not tested or not shown; [ ] = dose if it differs, or a comment. Unless noted, calls come from the whole dose curve; as a rule, active = well fitted curve in the direction sought with a large enough effect; inconclusive = small, poorly fitted or top-dose-only effect, or another doubt; inactive = no such curve, though single readings can be large; an effect the other way counts as inactive or inconclusive.

SMILES	A-T KAP1 phos	S-ASM inh	TRPV1 PAM	TRPV1 agonist	PTAP TSG101 blk
COc1ccc(CC(=O)N2CCN(c3cccc(Cl)c3)CC2)cc1OC	-	-	-	98	-
O=C(Nc1ccc2c(c1)OCCO2)c1ccccc1F	-	-	-	-	-
C=C(C)n1c(=O)n(Cc2ccccc2C)c2ccccc21	11.2µM	-	-	-	-
O=C(CCc1ccncc1)N1CCCC(Nc2ccc(F)cc2)C1 (stereo not drawn)	-	-	-	-	-
CC(C)c1ccc(NC(=O)N2CCC(c3nc4ccccc4o3)CC2)cc1	-	-	-	96.6	-
COc1ccc(Cl)cc1NC(=O)CSc1nc(=O)[nH]c2c1CCC2	.	.	-	-	.
C=CCn1c2ccccc2c(=O)c2cc(C#CC3(O)CCCCC3)ccc21	25.1µM	-	-	-	-
CNC(=O)c1[nH]cnc1C(=O)N[C@@H](C)C(=O)OCc1ccccc1	44.7µM	-	-	-	-
Cc1cc2c(NC(=O)Nc3ccccc3)cccc2nn1	-	-	-	86.6	-
CC1CCCN(S(=O)(=O)c2ccccc2[N+](=O)[O-])C1 (stereo not drawn)	-	-	-	-	-
CC(=O)Nc1cccc(C(=O)/C=C/c2ccc(N(C)C)cc2)c1	-	-	-	80	?
COC(=O)c1ccc(C(=O)Nc2ccc(F)cc2)cc1	28µM	-	-	?	-
Cc1cc(OCc2cc(C(=O)N(C)C3CCOC3)no2)cc(C)c1Cl (stereo not drawn)	-	-	-	82.5	-
COc1ccccc1C1=NC(c2ccccc2)CN1c1ccccc1 (stereo not drawn)	28.2µM	-	-	-	-
CCC(OC(=O)c1cccs1)C(=O)NCc1ccc(C)cc1 (stereo not drawn)	-	-	-	-	-
CCCC(=O)Nc1nc2c(s1)COc1ccccc1-2	-	-	-	-	-
O=C(O)c1ccc(-c2noc(-c3ccc(F)cc3)n2)cc1	.	-	.	.	.
CN1CCN(C2=C(NS(=O)(=O)c3cccs3)C(=O)c3ccccc3C2=O)CC1	-	-	-	-	-
CCCCCCCCCn1ccc(=N)cc1	3.16µM	-	-	-	-
Cc1cc2[nH]c(=O)c(=O)[nH]c2cc1S(=O)(=O)N1CCN(c2cccc(C)c2C)CC1	-	?	-	-	-
CCCCC(=O)Nc1nc2c(s1)COc1ccccc1-2	-	-	-	121	-
Cc1ccc2c(CC(=O)Nc3c(C(=O)c4ccc(F)cc4)oc4ccccc34)coc2c1C	.	.	-	-	.
COc1ccc(CCn2c(S)nc3ccccc3c2=O)cc1	1.8µM	-	-	-	-
CCCC(=O)Nc1nn(CCC)c2nc3ccccc3cc12	28.2µM	-	.	.	-
Cc1cc2c(NC(=O)Nc3ccc(C(C)(C)C)cc3)cccc2nn1	-	?	-	113.7	-
SMILES	A-T KAP1 phos	S-ASM inh	TRPV1 PAM	TRPV1 agonist	PTAP TSG101 blk
CNC(=O)Nc1ccc(C2SCCS2)cc1	-	-	-	-	-
O=C(N/N=C/c1ccc(OC(F)F)cc1)c1cccc(S(=O)(=O)N2CCOCC2)c1	-	-	-	?	-
O=C(N/N=C/c1ccc2c(c1)OCO2)c1cccc2ccccc12	-	-	-	-	-
O=C(CCc1c[nH]c2ccccc12)NCCc1ccc(Cl)cc1	-	-	-	80.1	-
O=C1C(NS(=O)(=O)c2cccs2)=C(N2CCOCC2)C(=O)c2ccccc21	7.08µM	-	-	-	-
O=C(CSc1nc(-c2ccc(F)cc2)cs1)NCC1CCCO1 (stereo not drawn)	-	-	.	.	-
CSc1nc(N2CCOCC2)nc2ccc(C)cc12	28µM	-	?	-	-
COc1ccc(NC(=O)C2CCCN(c3nccc(C)n3)C2)cc1 (stereo not drawn)	-	-	-	94	-
O=C(Nc1ccc(Br)cc1)c1ccc(F)c(S(=O)(=O)NC2CCCCCC2)c1	.	.	-	-	.
CCCn1nc(NC(C)=O)c2cc3cccc(C)c3nc21	14.1µM	-	-	-	-
N#Cc1ccc(NC(=O)CCc2ccc(S(=O)(=O)N3CCOCC3)cc2)cc1	.	-	-	102	-
CCOCCCNC(=O)C1(O)c2ccccc2NC(=O)N1c1ccc(Cl)cc1 (stereo not drawn)	-	-	-	-	-
CC(=O)c1ccc(OCc2cc(C(=O)N(C)C3CCOC3)no2)cc1 (stereo not drawn)	-	-	?	-	-
O=C(Nc1ccccc1)c1cnc2ccccc2n1	-	-	-	?	-
COc1ccc(CNC(=O)CC2C[C@H](C(=O)N3CCOCC3)[C@@]3(C)c4[nH]c5ccccc5c4CCN3C2=O)cc1OC (stereo partly drawn)	-	-	.	.	-
COC(=O)C1=CN(C(C)c2ccccc2)C=C(C(=O)OC)C1c1cc(OC)c(OC)c(OC)c1 (stereo not drawn)	7.08µM	-	-	-	-
COC(=O)CCCC1=CC2=CC(=O)C(C)(OC(=O)c3cccs3)C(=O)C2=CN1C1CCCCC1 (stereo not drawn)	25.1µM	-	-	-	-
Cc1cc(N2CCCC(C(=O)Nc3ccc4c(c3)CCC4)C2)n2ncnc2n1 (stereo not drawn)	-	-	-	93	-
CCCCc1ccc(N=N/C(C(=O)Nc2ccc(NC(C)=O)cc2OC)=C(/C)O)cc1	-	22µM	-	-	-
CC(=O)c1ccc(C(=O)N2CCCC(Nc3ccc(C(C)C)cc3)C2)s1 (stereo not drawn)	-	-	-	?	-
Cc1cnc(NC(=O)c2cc3c(s2)CCCC3)s1	.	-	-	89	-
CC(=O)c1ccc(N2CCN(C(=O)Nc3ccc(F)cc3)CC2)cc1	-	.	-	?	.
O=S(=O)(Nc1cccnc1)c1cccc2ccccc12	.	.	-	-	.
OC(c1cc(C(F)(F)F)nc2c(C(F)(F)F)cccc12)C1CCCCN1 (stereo not drawn)	-	-	-	-	-
O=C(c1ccc(F)cc1)C(CN1CCOCC1)c1ccccc1 (stereo not drawn)	39.8µM	-	-	-	-
SMILES	A-T KAP1 phos	S-ASM inh	TRPV1 PAM	TRPV1 agonist	PTAP TSG101 blk
COc1cc2cnc(CCO[C@H]3CCCCO3)cc2cc1OC	-	-	.	.	-
O=C(C1=C[C@H](c2ccccc2)C[C@H](OCc2ccc(CO)cc2)O1)N1CCN(Cc2ccccc2)CC1	-	-	-	?	-
CCOC(=O)[C@H]1[C@H]2COc3ccc(Cl)cc3[C@@H]2N2C(=O)c3cc(F)c(F)cc3NC(=O)[C@@]12C	-	-	-	81.1	-
COc1cccc(CN2C(=O)c3cccc(N)c3C2=O)c1	25.1µM	-	-	-	-
Cc1cccc(CNc2ncnc3ccc(-c4ccc5c(ccn5C)c4)cc23)c1	-	.	.	.	.
Cn1c2cc(B(O)O)sc2c2cnn(Cc3c(F)cccc3Cl)c(=O)c21	-	.	.	.	.
